This passage reports growth results from PubChem BioAssay (NCI).

This is part of a sample that, as a whole, favours compounds with a hit. Of some 83,000 tested, about 20% had one in any assay.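 48-hour exposure, single concentration, 96-well plates; percent growth endpoint where 0 means no net growth. Active: below 10.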 A number with no mark means an inactive call. The source made the active and inactive calls.

This assay concerns MDA-MB-468 breast. As to the kind of experiment: NCI-60 one-dose screen, 48 h (100 = growth as untreated, 0 = no growth, -100 = all killed). Conditions: 10 µM unless noted.
Take `O=C(Nc1ccc(-c2nc(-c3cccc(O)c3)c(-c3ccnc(Br)c3)[nH]2)cc1)c1ccccc1`: the growth is 7.45% (active). As for `CCOc1ccc2nc(C)cc(Nc3ccc(Br)cc3)c2c1`, the figure is 100%; as for `Cn1cc(-c2cnc3ccc(NC(=O)Nc4ccc(F)c(Br)c4)cc3n2)cn1`, -6.86% (active).

Turning to `Cc1csc(/N=C(N)/N=C(\N)c2cccs2)n1`, the growth was 120%.

`CCN1C(=O)N(CC)C2C1NN=c1s/c(=C3\C(=O)N(CCC(C)C)c4ccccc43)c(=O)n12` (stereo unspecified): the growth is 27.1%. Regarding `CC(=O)O.CC(=O)O.O.[Fe]`, the growth was 100%. As to `CCc1nnc(NC(=O)c2ccoc2COc2ccccc2)s1`, the growth is 52.7%. With `Oc1ccc2ccccc2c1C1NN=C(c2ccccc2)S1` (stereo unspecified), the growth is 3.89% (active). Regarding `Cc1nn(-c2ccccc2)cc1/C=C1\SC(N2CCCCC2)=NC1=O`, the growth is 96.3%. With `Fc1ccc(-c2cn3c(-c4c[nH]c5ccc(Br)cc45)csc3n2)cc1`, the growth was 74.9%.

`Nc1ncc(-c2ccc3ncnc(Nc4cncc(Cl)c4)c3c2)cn1`: the growth is 7.6% (active). Turning to `CN(C)CCNC(=O)c1cccn2c(=O)c3cc4ccccc4cc3nc12`, the growth was -43.6% (active). The same measure for `CN(C)CCNC(=O)n1cc(-c2ccncc2)c(-c2cc(O)cc(Cl)c2)n1`: 84.1%. For the compound `CN(CCC#N)c1ccc(/C=C2\NC(=O)NC2=O)cc1`, the growth was 110%. For the compound `COC1=C(C)C(=O)c2c(c(CCCl)c3n2CCC3OC(C)=O)C1=O` (stereo unspecified), the growth was 85.5%. For the compound `CCCCCCCCCCCCCCCCCC1=NC(C)(C)CN1C(C)(C)CO`, the growth was -100% (active).
